BH1578 lux ind – inducers of Vibrio cholerae quorum light production without autoinducers; V. cholerae BH1578 lux reporter, luminescence, 6 h; activation, % at 18.7 µM; 350,000 tested, 0.16% active; in the data active = activation mostly above about 9.7%, no sharp cut-off
SSB-PriA inh – blocks PriA binding to SSB C-terminal tail; AlphaScreen SSBct-PriA binding, biotinylated peptide; inhibition, % at 33 µM; 430,000 tested, 0.6% active; in the data active = inhibition mostly above about 37%, no sharp cut-off; inactive = mostly below about 20%
Mtb hypoxia rep – inhibitors of hypoxia-regulated fluorescent reporter in Mycobacterium tuberculosis. 300,000 tested, 0.1% active. fluorescence inhibition, % (concentration not given with the values). M. tuberculosis hypoxia-regulated fluorescent reporter, fluorescence. AID 1159583; in the data active = fluorescence inhibition mostly above about 23%, no sharp cut-off; inactive = mostly below about 17%
MazF activator – increases E. coli MazEF RNase cleavage of RNA; activation, % at 20 µM; FAM/BHQ RNA-DNA oligo cleavage fluorescence, 5 h; 350,000 tested, 0.32% active; in the data active = activation above about 50%
Target sequence (P0AE70 whole entry, looked up): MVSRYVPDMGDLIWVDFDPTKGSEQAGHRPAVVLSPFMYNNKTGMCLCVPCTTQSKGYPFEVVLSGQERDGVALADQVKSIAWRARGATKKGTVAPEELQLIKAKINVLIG
Hits are given with their value; – = inactive; · = not tested or not shown; + = active, no number; ! = not active in a repeat. A selection: hits, their analogues and other compounds. The true share with any hit is near 0.94%.

SMILES	BH1578 lux ind	SSB-PriA inh	Mtb hypoxia rep	MazF activator
COc1ccc(-c2cn3c(C(=O)Nc4ccc5c(c4)OCCO5)csc3n2)cc1	·	+	·	·
CC(C)Sc1ccc(CC(=O)NCC2CCN(c3ccccn3)CC2)cc1	·	–	·	·
c1ccc(-c2csc3ncnc(Sc4ccc5c(c4)OCCO5)c23)cc1	·	–	·	·
CC(NC(=O)c1ccc(F)cc1)c1ccccc1 (stereo not drawn)	–	–	55.8	–
O=S(=O)(Cc1ccco1)C1CCN(S(=O)(=O)C2CC2)C1 (stereo not drawn)	·	–	·	·
c1ccc(Nc2ccc(N3CCNCC3)nn2)nc1	·	56	·	·
CCOC(=O)c1c(NC(=O)c2cc(OC)cc(OC)c2)sc2c1CCC(C)C2 (stereo not drawn)	·	–	·	·
Cc1ccc(N(Cc2ccc(C(=O)NC3CCCCC3)cc2)S(C)(=O)=O)cc1C	–	–	–	51
CC1CCN(CC(=O)Nc2ccc(Br)cc2[N+](=O)[O-])CC1	–	–	–	–
O=C(Nc1nc(-c2ccc(-c3ccccc3)cc2)cs1)C1=COCCO1	–	–	–	–
Cc1ccc(-c2nc(C#N)c(N3CCCCCC3)o2)cc1	·	99	·	·
O=C(CSc1nccn1-c1ccc(F)cc1)NCc1ccc(F)cc1	–	–	–	–
O=C(Oc1ccccc1)Oc1ccc(N(C(=O)Oc2ccccc2)S(=O)(=O)c2ccc3ccccc3c2)cc1Cl	·	–	·	·
O=C1CCCN1CCCN=c1c([N+](=O)[O-])nn(-c2ccc(Cl)cc2)n1O	–	–	45.6	–
Cc1ccnc2nc(C(=O)Nc3nc4ccccc4s3)nn12	–	–	53	–
O=[N+]([O-])c1cc([N+](=O)[O-])c2ncccc2c1	·	63	·	·
O=C(COc1ccc2c3c(c(=O)oc2c1)CCC3)c1ccc2c(c1)OCO2	–	–	–	125
O=C(CC12CC3CC(CC(O)(C3)C1)C2)Nc1nc(-c2ccccn2)cs1	·	97	·	·
Cc1cc(C)c(-c2nnc(NC(=O)c3ccccc3F)s2)c(C)c1	·	–	·	·
c1ccc(OCc2nnc3n2N=C(c2ccccc2)CS3)cc1	–	–	–	–
Clc1ccc(SCc2cc(-c3ccccc3)on2)cc1	–	–	·	–
CNc1nc(-c2c[nH]c3ccccc23)cs1	–	52	·	–
O=C(CSc1nccn1-c1ccc(Cl)cc1)N1CCCc2ccccc21	–	56	–	–
CN1/C(=C/c2cccc[n+]2CCO)Sc2ccccc21	–	–	–	–
Cc1ccc(NC(=S)Nc2ccc(OC(F)F)c(Cl)c2)cc1Cl	–	–	–	–
SMILES	BH1578 lux ind	SSB-PriA inh	Mtb hypoxia rep	MazF activator
COc1ccccc1NC(=O)CSc1ccc(-c2ccncc2)nn1	·	–	·	·
COc1ccc(N2CCn3c2nc2c3c(=O)n(CCCc3ccccc3)c(=O)n2C)c(OC)c1	–	–	–	814
CCOc1ccccc1NC(=O)Cn1nnc(C(=O)NCc2ccc3c(c2)OCO3)c1N	–	–	–	65
COc1ccc(CCNc2nc(-c3ccncc3)cs2)cc1OC	–	–	–	–
O=C(Nc1nc(-c2ccncc2)cs1)c1cccc(S(=O)(=O)N2CCOCC2)c1	·	–	·	·
O=C([C@H]1C[C@@H]1c1cccs1)N1CCN(C(=O)C2(c3ccccc3)CCOCC2)CC1	·	–	·	·
Cc1c(C(=O)O)oc2c1ccc1ccccc12	–	–	·	–
O=C(Nc1cccc(O)c1)c1cccc(NC(=O)c2cccs2)c1	–	–	54.1	–
O=C(NCc1ccco1)C(=O)NCC1CCCN1S(=O)(=O)c1cccs1 (stereo not drawn)	·	–	·	·
COc1ccccc1NC(=O)CSc1ccc(-c2ccccn2)nn1	–	89!	–	–
CC(C)CN=c1cc(-c2ccccc2)oc2ccc(Cl)cc12	–	–	41.6	–
Cc1ccc2sc(N(CCN3CCOCC3)C(=O)c3nc4ccccc4s3)nc2c1C	·	–	·	·
CN(N=Cc1cccc2cccnc12)c1ccc([N+](=O)[O-])cc1[N+](=O)[O-]	·	–	·	935
CNc1nc(-c2ccccn2)cs1	·	118	·	·
CCN(CC)CCC(c1cc(OC)c(OC)c(OC)c1)c1c(OC)cc(OC)c2c(C)cc(=O)oc12 (stereo not drawn)	–	–	–	–
Nc1ccc2c(c1)CN(C(=O)c1ccccc1)CC2	·	–	·	·
O=C(Nc1ccc(Br)cc1F)c1ccc(NS(=O)(=O)c2cccc(Cl)c2)cc1	·	–	·	·
CCc1cccc(Nc2c([N+](=O)[O-])cc(C(=O)N3CC(=O)Nc4ccccc43)cc2[N+](=O)[O-])c1	–	47.7	–	–
CCOC(=O)c1c(NC(=O)c2sc3nc(C)ccc3c2N)sc(C)c1C	·	–	·	·
Oc1ccccc1C=NN=Cc1c(O)ccc2ccccc12	–	–	·	+
CN1C(=O)/C(=C/c2ccc(N3CCCCCC3)o2)C(=O)NC1=S	–	–	44.9	–
Cc1ccc2c(c1)c1c(n2CC(O)CNC2CCCCC2)CCCC1 (stereo not drawn)	–	–	·	–
c1ccc(-n2c(SCc3ccncc3)nnc2-c2ccco2)cc1	–	–	·	–
C=CCN(c1ccccc1)S(=O)(=O)c1cccc(C(=O)Nc2ccncc2)c1	–	–	–	–
CCOc1ccc(NC(=S)Nc2ccc3nccnc3c2)cc1	·	–	·	·
SMILES	BH1578 lux ind	SSB-PriA inh	Mtb hypoxia rep	MazF activator
Cc1c(NC(=O)CSc2ccc(Cl)cc2)cccc1-c1nc2cc(Cl)ccc2o1	–	–	·	129
CC(C)(C)c1nc2sc3c(c2c(=O)o1)CCCC3	–	–	·	–
O=C1C(=Cc2cccn2-c2ccc(O)cc2)C(=O)c2ccccc21	–	–	–	263
CC(C)(C)NC(=O)C(=O)Nc1nc(-c2ccccn2)cs1	·	101	·	·
CCOc1ccc(-c2ccc(=O)n(Cc3nc(-c4ccc5c(c4)OCO5)no3)n2)cc1	·	–	·	·
COCCN1CCCc2ccc(NC(=O)c3cccc(Br)c3)cc21	·	56.0	·	·
O=C(Nc1nnc(C2CCCO2)o1)c1cccc(Oc2ccccc2)c1 (stereo not drawn)	·	74	·	·
O=C(O)CC1C(=O)NCCN1CC(c1ccccc1)c1ccccc1 (stereo not drawn)	·	–	·	·
COCc1nc(-c2ccccn2)n[nH]1	·	67.7	·	·
COC(=O)c1c(/N=C/N(C)C)sc2c1CCN(c1ncc(C(F)(F)F)cc1Cl)C2	–	·	·	51
COc1ccccc1NC(=O)c1nn(-c2ccccc2)ccc1=O	–	–	·	–
O=Cc1cnc(-c2ccccn2)nc1	·	106	·	·
Cn1nccc1C(=O)N(Cc1ccccc1)c1nc2ccc(F)cc2s1	·	–	·	·
Cc1ccc(C(=O)Nc2nc(-c3ccccn3)cs2)s1	–	47	–	–
CCn1cccc(-c2nnc(SCC(=O)Nc3cc(C)on3)n2C)c1=O	·	–	·	·
O=C(c1ccccc1Cl)N1CCN(c2ccc(-c3ccccn3)nn2)CC1	·	147	·	·
O=C(NCCCc1ccccc1)C1(c2cccs2)CCCC1	·	–	·	·
Nc1c(NC2CCCCC2)c2ccccc2oc1=O	–	50.0!	–	–
COc1ccc(-c2nnc(SCc3nnc(-c4ccccc4)o3)n2-c2ccccc2)cc1	–	–	–	69
Cc1cc(C(=O)CCl)c(C)n1CCc1ccc(Cl)cc1	–	40.8	–	–
COc1ccc(Cl)cc1NC(=O)CSc1nccn1Cc1ccc2c(c1)OCO2	·	45	·	·
CCn1ccc(C(=O)Nc2nc(-c3ccccc3)c(C(=O)c3ccccc3)s2)n1	·	–	·	·
O=C(CSc1cccc2cccnc12)NN=Cc1ccncc1	·	–	–	·
COc1ccc(-c2csc(NC(=O)c3ccoc3C)n2)cc1	–	–	–	–

Screening results (PubChem BioAssay)
